Entries with a potency or affinity are not part of this list.
Test system: Staphylococcus aureus
Details: Concentration 20 uM; ASSAY_TEST Inhibition of Bacterial Growth; detection method Absorption (OD600); MEDIA CAMHB; plate type 384well; NBS; CORNING #3640; time 18 hr

Question: `COc1cccc(CC(=O)N2CCC(n3c(C)nc4ccc(F)cc43)CC2)c1` was tested. Which Inhibition did it give?
Answer: The Inhibition was 21.64%.

Question: How did the Inhibition turn out when `Nc1ncnc2c1ncn2C[C@@H](O)[C@@H](O)C(=O)O` [ERITADENINE] was run?
Answer: Its Inhibition is 13.9%.

Question: With `CC(Oc1cccc(Cl)c1)C(=O)Nc1ccc2oc(-c3ccncc3)nc2c1` (stereo unspecified) as the compound, how does the Inhibition read?
Answer: The Inhibition was 60.53%.

Question: With `COc1ccc(OC(C)C(=O)Nc2ccc(Cl)cc2C)cc1` (stereo unspecified) as the compound, how does the Inhibition read?
Answer: Its Inhibition is 11.95%.

Question: `CCC(Sc1nc2ccccc2o1)C(=O)Nc1nnc(C)s1` (stereo unspecified) was tested. Which Inhibition did it give?
Answer: The Inhibition was -13.91%.

Question: For `Cc1cc(C)nc(-n2nc(C)cc2Nc2ccccc2)n1`, which Inhibition is on record?
Answer: Its Inhibition is 9.46%.

Question: For `CN1CCN(c2nccc3nc(-c4ccc(F)c(F)c4)[nH]c23)CC1`, which Inhibition is on record?
Answer: Its Inhibition is 17.33%.

Question: `COc1cccn2c(C(=O)N3CCCCC3)c(C(F)(F)F)nc12` was tested. Which Inhibition did it give?
Answer: The Inhibition was 18.98%.

Question: `CCC(C)NC(=O)c1ccc(NC(=O)C2(c3ccccc3)CCCC2)cc1` (stereo unspecified) was tested. Which Inhibition did it give?
Answer: The Inhibition was 13.32%.

Question: For `COc1cccc(-c2cc3c(Nc4cccnc4)nccc3[nH]2)c1`, which Inhibition is on record?
Answer: Its Inhibition is 13.42%.

Question: Which Inhibition does the source give for `CC(C(=O)Nc1ccc2oc(-c3ccncc3)nc2c1)c1ccccc1` (stereo unspecified) here?
Answer: Its Inhibition is 33.61%.

Question: `CN(C)CCNC(=O)N1CCCN(c2ncnc3cc(-c4ccccc4)sc23)CC1` was tested. Which Inhibition did it give?
Answer: Its Inhibition is 13.78%.

Question: `Cc1ncc(-c2ccnc(Nc3ccc(S(C)(=O)=O)cc3)n2)n1C(C)C` [AZD-5438] was tested. Which Inhibition did it give?
Answer: Its Inhibition is 28.03%.

Question: How did the Inhibition turn out when `COc1cc(OC)cc(C(=O)NCC2Cc3cc(Cl)cc(-c4ccncc4)c3O2)c1` (stereo unspecified) was run?
Answer: The Inhibition was 16.01%.

Question: Which Inhibition does the source give for `CCOc1ccc2cc(-c3nn(CC4CCN(C)CC4)c4ncnc(N)c34)ccc2c1.Cl` here?
Answer: Its Inhibition is 18.54%.

Question: For `COc1ccc(N(CCc2cccc(C)n2)C(=O)C2CCCCC2)cc1`, which Inhibition is on record?
Answer: The Inhibition was 4%.
